According to PubChem BioAssay AID1159580 (chemical genetic matrix, 2015):
The campaign covered roughly 5,500 compounds. About 2,000 (36%) were called active. Another 18% or so got no clear call; they are omitted. No stated cut-off is given here; in the data, active means normalized growth mostly below about 0.91 (no sharp cut-off); inconclusive means no clear call, values can overlap the other calls; inactive means mostly above about 0.92. The list shows a part of the results.

Assay: chemical genetic growth profiling, strain panel (AID 1159580);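 further: tested at 20 µM; growth read once vehicle control cultures reached saturation at 30 °C; 1 = growth at the plate median or of vehicle wells; lower values mean less growth of the strain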
Settings: growth OD

Measured: normalized growth

COc1cccc2c1cc([N+](=O)[O-])c1c(C(=O)O)cc3c(c12)OCO3
inactive: S. cerevisiae deletion strains, locus YJR066W, strain TOR1, active compounds read low 0.912 | S. cerevisiae deletion strains, locus YJR075W, strain HOC1, active compounds read low 1.04 | S. cerevisiae deletion strains, locus YKL009W, strain mrt4, active compounds read low 0.967 | S. cerevisiae deletion strains, locus YKL068W, active compounds read low 1.01 | S. cerevisiae deletion strains, locus YKL085W, strain MDH1 (second series), active compounds read low 0.999 | S. cerevisiae deletion strains, locus YKL085W, strain MDH1, active compounds read low 0.999 | S. cerevisiae deletion strains, locus YKL160W, strain elf1, active compounds read low 1.01 | S. cerevisiae deletion strains, locus YKL190W, strain CNB1, active compounds read low 1.02 | S. cerevisiae deletion strains, locus YKR001C, strain vps1, active compounds read low 1.03 | S. cerevisiae deletion strains, locus YKR026C, strain gcn3, active compounds read low 1.02 | S. cerevisiae deletion strains, locus YKR091W, strain srl3, active compounds read low 1.02 | S. cerevisiae deletion strains, locus YLL001W, strain dnm1, active compounds read low 1.01 | S. cerevisiae deletion strains, locus YLL026W, active compounds read low 1.01 | S. cerevisiae deletion strains, locus YLL041C, strain sdh2, active compounds read low 1.01 | S. cerevisiae deletion strains, locus YLR027C, strain aat2, active compounds read low 1.02 | S. cerevisiae deletion strains, locus YLR039C, strain RIC1, active compounds read low 1.06 | S. cerevisiae deletion strains, locus YLR058C, strain SHM2, active compounds read low 1.01 | S. cerevisiae deletion strains, locus YLR102C, strain apc9, active compounds read low 1.02 | S. cerevisiae deletion strains, locus YLR113W, strain HOG1, active compounds read low 0.971 | S. cerevisiae deletion strains, locus YLR221C, strain rsa3, active compounds read low 1.02 | S. cerevisiae deletion strains, locus YLR258W, strain gsy2, active compounds read low 1.03 | S. cerevisiae deletion strains, locus YLR262C, strain YPT6 (second series), active compounds read low 1 | S. cerevisiae deletion strains, locus YLR262C, strain YPT6, active compounds read low 1.07 | S. cerevisiae deletion strains, locus YLR268W, strain sec22, active compounds read low 1.06 | S. cerevisiae deletion strains, locus YLR320W, strain mms22, active compounds read low 1.02 | S. cerevisiae deletion strains, locus YLR330W, strain CHS5, active compounds read low 1.02 | S. cerevisiae deletion strains, locus YLR342W, strain FKS1 (second series), active compounds read low 0.989 | S. cerevisiae deletion strains, locus YLR342W, strain FKS1, active compounds read low 1.04 | S. cerevisiae deletion strains, locus YLR357W, strain rsc2, active compounds read low 1.01 | S. cerevisiae deletion strains, locus YLR370C, strain arc18, active compounds read low 1.03 | S. cerevisiae deletion strains, locus YLR371W, strain rom2, active compounds read low 1.03 | S. cerevisiae deletion strains, locus YLR384C, strain iki3, active compounds read low 1 | S. cerevisiae deletion strains, locus YLR418C, strain cdc73, active compounds read low 1.01 | S. cerevisiae deletion strains, locus YML016C, strain PPZ1, active compounds read low 1.01 | S. cerevisiae deletion strains, locus YML032C, strain rad52, active compounds read low 0.99 | S. cerevisiae deletion strains, locus YML120C, strain ndi1, active compounds read low 1.02 | S. cerevisiae deletion strains, locus YML124C, strain tub3, active compounds read low 1.01 | S. cerevisiae deletion strains, locus YMR058W, strain fet3, active compounds read low 1.02 | S. cerevisiae deletion strains, locus YMR078C, strain ctf18, active compounds read low 1.02 | S. cerevisiae deletion strains, locus YMR125W, strain sto1, active compounds read low 1.03 | S. cerevisiae deletion strains, locus YMR129W, active compounds read low 1.02 | S. cerevisiae deletion strains, locus YMR205C, strain PFK2, active compounds read low 1.05 | S. cerevisiae deletion strains, locus YMR223W, strain ubp8, active compounds read low 1.01 | S. cerevisiae deletion strains, locus YMR231W, strain pep5, active compounds read low 1.03 | S. cerevisiae deletion strains, locus YMR307W, strain GAS1, active compounds read low 0.988 | S. cerevisiae deletion strains, locus YNL067W, strain RPL9B, active compounds read low 1.04 | S. cerevisiae deletion strains, locus YNL071W, strain lat1, active compounds read low 1.02 | S. cerevisiae deletion strains, locus YNL183C, strain NPR1, active compounds read low 0.917 | S. cerevisiae deletion strains, locus YNL209W, strain ssb2, active compounds read low 1.02 | S. cerevisiae deletion strains, locus YNL233W, strain BNI4, active compounds read low 1.03 | S. cerevisiae deletion strains, locus YNL248C, strain rpa49, active compounds read low 1.01 | S. cerevisiae deletion strains, locus YNL250W, strain rad50, active compounds read low 1.01 | S. cerevisiae deletion strains, locus YNL271C, strain bni1, active compounds read low 1.01 | S. cerevisiae deletion strains, locus YNL298W, strain CLA4, active compounds read low 0.97 | S. cerevisiae deletion strains, locus YNL307C, strain MCK1, active compounds read low 1.03 | S. cerevisiae deletion strains, locus YNL322C, strain KRE1 (second series), active compounds read low 1.01 | S. cerevisiae deletion strains, locus YNL322C, strain KRE1, active compounds read low 1 | S. cerevisiae deletion strains, locus YNR049C, strain mso1, active compounds read low 1.02 | S. cerevisiae deletion strains, locus YNR052C, strain pop2, active compounds read low 1 | S. cerevisiae deletion strains, locus YOL006C, strain TOP1, active compounds read low 1.09 | S. cerevisiae deletion strains, locus YOL012C, strain htz1 1.07 | S. cerevisiae deletion strains, locus YOL147C, strain pex11, active compounds read low 1.01 | S. cerevisiae deletion strains, locus YOR001W, strain rrp6, active compounds read low 1.01 | S. cerevisiae deletion strains, locus YOR061W, strain CKA2, active compounds read low 1.02 | S. cerevisiae deletion strains, locus YOR069W, strain VPS5, active compounds read low 1.01 | S. cerevisiae deletion strains, locus YOR070C, strain gyp1, active compounds read low 1.01 | S. cerevisiae deletion strains, locus YOR080W, strain dia2, active compounds read low 1.02 | S. cerevisiae deletion strains, locus YOR083W, strain WHI5, active compounds read low 1 | S. cerevisiae deletion strains, locus YOR106W, strain vam3, active compounds read low 1.01 | S. cerevisiae deletion strains, locus YOR136W, strain idh2, active compounds read low 1.02 | S. cerevisiae deletion strains, locus YOR144C, strain elg1, active compounds read low 1.01 | S. cerevisiae deletion strains, locus YOR184W, strain ser1, active compounds read low 1 | S. cerevisiae deletion strains, locus YOR231W, strain MKK1, active compounds read low 0.928 | S. cerevisiae deletion strains, locus YOR265W, strain rbl2, active compounds read low 1.01 | S. cerevisiae deletion strains, locus YOR270C, strain vph1, active compounds read low 1.04 | S. cerevisiae deletion strains, locus YOR290C, strain snf2, active compounds read low 0.995 | S. cerevisiae deletion strains, locus YOR316C, strain cot1, active compounds read low 1.02 | S. cerevisiae deletion strains, locus YPL051W, strain arl3, active compounds read low 1.01 | S. cerevisiae deletion strains, locus YPL055C, strain LGE1, active compounds read low 1.04 | S. cerevisiae deletion strains, locus YPL078C, strain atp4, active compounds read low 1.01 | S. cerevisiae deletion strains, locus YPL106C, strain sse1, active compounds read low 1.03 | S. cerevisiae deletion strains, locus YPL240C, strain hsp82, active compounds read low 1.01 | S. cerevisiae deletion strains, locus YPL241C, strain CIN2, active compounds read low 1.01 | S. cerevisiae deletion strains, locus YPL256C, strain CLN2, active compounds read low 0.926 | S. cerevisiae deletion strains, locus YPR119W, strain clb2, active compounds read low 1.02 | S. cerevisiae deletion strains, locus YPR141C, strain kar3, active compounds read low 1.02 | S. cerevisiae deletion strains, locus YPR163C, strain tif3, active compounds read low 1.02 | S. cerevisiae deletion strains, locus YPR167C, strain met16, active compounds read low 1.02 | S. cerevisiae deletion strains, strain wtn01, active compounds read low 1.05 | S. cerevisiae strains, strain wild type, active compounds read low 1.02
